# The whole screen tested about 340,000 compounds, of which about 330 (0.097%) were called active.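 The calls were made as follows: active = mean replicate inhibition of at least 30% and at least 1% of replicates passing that level; inconclusive = only one of the two criteria is met; inactive = neither criterion is met.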 The sample as a whole holds a higher share of actives than the screen did.
# Test system: Voltage-dependent L-type calcium channel subunit alpha-1D (CaV1.3) ICDI/IQ interaction
# Test: Disruptors of the CACNA1D IQ motif to Ca2+-dependent inactivation inhibitor domain association, primary screening, Förster resonance energy transfer in intact living cells, one concentration (AID 743397);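 also: 0% = median of the neutral control wells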
# Settings: HEK cells, CFP/YFP FRET ICDI-IQ, plate reader, 10 min; at 12.3 µM; stronger effect = higher value; percent FRET-ratio fall versus neutral wells
row,Compound,inhibition
1,CCCCCCCCN1C(=O)[C@@H](CC(=O)NCc2ccc(C)o2)C[C@@]2(C(=O)OC)C1=C[C@H](C(C)(C)C)O[C@@H]2C,-10.3% (inactive)
2,COc1cccc(N2CCN(C(=O)C3CCCN(S(=O)(=O)c4cnc[nH]4)C3)CC2)c1 (configuration not stated),46.8% (active)
3,C[C@H]1[C@H](c2ccccc2)Oc2cc(Br)ccc2S(=O)(=O)N1Cc1cccc(F)c1,-4.74% (inactive)
4,CN(C)CCOCCOc1ccc(Cl)c2ccccc12,62.4% (active)
5,COC(=O)C1=C(C)N(Cc2cccc(C(F)(F)F)c2)C(=NCc2ccccc2)NC1c1ccc(Cl)cc1 (configuration not stated),-3.3% (inactive)
6,Cc1cccc(/C(N)=N/OC(=O)c2ccccc2Cl)c1,1.19% (inactive)
7,CC(C)C[C@H](NC(=O)CC1CCCC1)C(=O)N1CCC[C@H]1C(=O)NCc1ccccc1,-8.63% (inactive)
8,COC(=O)[C@H](CC(C)C)NS(=O)(=O)c1c(F)cccc1F,-4.96% (inactive)
9,OC(c1ccccc1)(c1ccccc1)C1CCN(CCCOc2ccc(-c3ccsc3)cc2)CC1,-9.67% (inactive)
10,CCCCCCCCCOC1OC(CO)C(O)C(O)C1NC(C)=O (configuration not stated),-5.79% (inactive)
11,CC(=O)c1ccc(S(=O)(=O)NCC2CCN(C(=O)C(=O)c3cccs3)CC2)cc1,-7.65% (inactive)
12,COc1ccccc1Cc1c(-c2ccc(F)cc2)nc2ccc(C)cn12,-8.77% (inactive)
13,CCOCCn1c(-c2ccccc2)nc2ccccc21,-20.2% (inactive)
14,Cc1cccc(N2CCN(C(=O)C3CCN(S(=O)(=O)c4cnc[nH]4)CC3)CC2)c1C,-5.87% (inactive)
15,C=CC[C@]12C[C@@]3(O[C@H](c4ccc(C(F)(F)F)cc4)N=C3C[C@H](c3ccc(OC)cc3)[C@H]1C)N(C1CCN(Cc3ccccc3)CC1)C2=O,-3.62% (inactive)
16,CCCCOCCCNC(=O)C[C@@H]1C[C@@]2(C(=O)OC)CCCCC=C2N(CCC2=CCCCC2)C1=O,-3.67% (inactive)
17,Nc1[nH]c(C(=O)c2ccc(Br)cc2)c(-c2ccc3c(c2)OCO3)c1C(=O)NCCc1c[nH]c2ccccc12,-16.2% (inactive)
18,CCOC(=O)CNC(=O)N(C)[C@H]1C[C@H]2c3[nH]c4c(-c5ccc6c(c5)OCO6)cccc4c3CCN2C(=O)[C@H]1[C@H](C)O,-2.88% (inactive)
19,Cc1ccc(C)c(N2C(=O)CS/C2=N\NC(=O)c2ccccc2Cl)c1,-8.17% (inactive)
20,O=C(NN=Cc1ccco1)C(=O)Nc1ccc(Cl)c([N+](=O)[O-])c1,-13% (inactive)
21,C=CCN=C1NC(c2cccc(C(F)(F)F)c2)C(C(=O)OC)=C(C)N1C (configuration not stated),-4.33% (inactive)
22,CC(C)CNc1cccc2c1S(=O)(=O)N[C@H](C)CO2,-7.79% (inactive)
23,CCCCCn1c(=O)c(C(=O)OCC)c(Cl)c2ccccc21,-4.21% (inactive)

row,Compound,inhibition
1,CCc1cccc(OC2OC(CO)C(O)C(O)C2NC(C)=O)c1 (configuration not stated),107% (active)
2,Cn1c(=O)[nH]c(=O)c2c1nc(N1CCN(CCO)CC1)n2CCSc1nc2ccccc2s1,-4.96% (inactive)
3,COC(=O)c1ccc2ccccc2c1OC1OC(CO)C(O)C(O)C1NC(C)=O (configuration not stated),-1.34% (inactive)
4,CCN(CC)CCOCCOc1ccc(Cl)c2ccccc12,-5.65% (inactive)
5,COC(=O)[C@]1(Cc2ccccc2)NC=C(C(=O)c2ccccc2)[C@@H]1c1cccc(OC)c1,-4.9% (inactive)
6,Cc1ccc(NS(=O)(=O)c2cc3c(cc2Br)NC(=O)CO3)cc1C,-4.61% (inactive)
7,O=C(NCc1ccccc1)[C@H]1CCCN1C(=O)[C@H]1CCCN1C(=O)c1cc(F)cc(F)c1,-8.46% (inactive)
8,C[C@H](O)[C@@H]1C(=O)N2CCc3c([nH]c4c(-c5ccc6c(c5)OCO6)cccc34)[C@@H]2C[C@@H]1N(C)C(=O)c1ccco1,-4.05% (inactive)
9,Cc1cc(OC(=O)c2ccccc2Cl)ccc1N1C(=O)CCC1=O,66.2% (active)
10,COc1cncc(-c2cnc3sc(NCCc4ccccn4)nn23)c1,-4.67% (inactive)
11,COC(=O)Nc1nc2ccc(C(=O)C3CC3)cc2[nH]1,-11.2% (inactive)
12,CCOC(=O)C1CSCCS(=O)(=O)N1Cc1ccc(Cl)cc1 (configuration not stated),-4.73% (inactive)
13,COC(=O)Cc1nnn2c1[C@H](C)[C@H](c1ccccc1Br)OCC2,-6.7% (inactive)
14,COC(=O)[C@]12C[C@H](CC(=O)N3CCN(C(=O)C4CC4)CC3)C(=O)N(Cc3ccc4c(c3)OCO4)C1=C[C@H](C(C)(C)C)O[C@@H]2C,-7.42% (inactive)
15,CN1C(=O)C2CC(O)C(SC3CC4C(=O)N(C)C(=O)C4CC3O)CC2C1=O (configuration not stated),-4.52% (inactive)
16,O=C(Nc1ccc(C(F)(F)F)cc1)c1cccc(-n2cnnn2)c1,-5.18% (inactive)
17,COC(=O)C1=C(C)N(Cc2cccc(C(F)(F)F)c2)C(=NCc2cccc(C(F)(F)F)c2)NC1c1ccccc1C(F)(F)F (configuration not stated),-2% (inactive)
18,Cc1cc(Br)cn2c(Cc3ccccc3C(F)(F)F)c(-c3ccc(C#N)cc3)nc12,-10% (inactive)
19,CCOCCCNc1c(CC)c(C)c(C#N)c2nc3ccccc3n12,61% (active)
20,COC(=O)C1=C(C)N(Cc2ccc(F)cc2)C(=S)NC1c1cccc(Cl)c1 (configuration not stated),-2.29% (inactive)
21,COc1cccc(CNC(=O)[C@H]2CCCN2C(=O)[C@H]2CCCN2C(=O)c2cc(F)cc(F)c2)c1,-7.03% (inactive)
22,CC(C)[C@@H](C)/C=C/[C@@H](C)[C@H]1CC[C@@H]2[C@]1(C)CCC1[C@]23C=C[C@]2(C[C@@H](O)CC[C@]12C)N(c1ccc([N+](=O)[O-])cn1)O3 (some centres not stated),-8.61% (inactive)
23,C=CCN1C(=O)N(Cc2ccccc2)c2ccccc2S1(=O)=O,-4.73% (inactive)

row,Compound,inhibition
1,C=CCN=C1NC(c2ccccc2)C(C(=O)OC)=C(C)N1Cc1ccc(C(F)(F)F)cc1 (configuration not stated),-6.18% (inactive)
2,CSc1ccc(Oc2cccc3c2S(=O)(=O)N([C@H](C)c2ccccc2)C[C@@H](COCc2ccccc2)O3)cc1C,-9.54% (inactive)
3,CC(=O)NC(=S)NNC(=O)c1ccc(Br)cc1,74.6% (active)
4,COC(=O)c1ccc(CN2C(=O)[C@]3(OCCC=C[C@H]3C)c3c(Br)cccc32)cc1,-5.34% (inactive)
5,COC(=O)C1=C(C)N(Cc2ccccc2C(F)(F)F)C(=NCc2ccc(C(F)(F)F)cc2)NC1c1ccc(F)cc1 (configuration not stated),-9.8% (inactive)
6,C[C@H](CO)N1C[C@H](C)[C@@H](CN(C)C(=O)Nc2ccccc2F)OCc2cn(nn2)CCCC1=O,-4.14% (inactive)
7,Cc1cc(NC(C)C)n2c(nc3ccccc32)c1C#N,-0.654% (inactive)
8,CC[C@H](NC(=O)[C@H](Cc1ccccc1)NC(=O)[C@H]1O[C@@H](n2cnc3c(=O)[nH]c(N)nc32)[C@H](O)[C@@H]1O)c1ccccc1,-7.74% (inactive)
9,COC(=O)C1=C(C)N(Cc2cccc(C(F)(F)F)c2)C(=NCc2ccccc2)NC1c1ccccc1C(F)(F)F (configuration not stated),-1.85% (inactive)
10,CC(C)(C)c1ccc(S(=O)(=O)NCC2CCN(C(=O)C(=O)c3cc4ccccc4o3)CC2)cc1,-8.19% (inactive)
11,COC(=O)[C@@]12C[C@@H](CC(=O)NCCCCc3ccccc3)C(=O)N(Cc3ccccc3)C1=CCC(C)(C)C2,-17% (inactive)
12,CCOC(=O)N1CCN(C(=O)C[C@H]2C[C@@]3(C(=O)OC)C(=C[C@H](C4CCCC4)O[C@@H]3C)N(Cc3ccccc3)C2=O)CC1,-8.9% (inactive)
13,C[C@@H](CN1C2=NC[C@@H](Cc3ccccc3)N2C[C@H]1Cc1ccc(O)cc1)NC(=O)CCC1CCCCC1,-5.25% (inactive)
14,COc1cccc(CNC(=O)[C@H]2CCCN2C(=O)[C@H]2CCCN2C(=O)C2CCCCC2)c1,-4.37% (inactive)
15,COC(=O)C(C(=O)OC)c1ccccc1NS(=O)(=O)c1cccc2ccccc12,-10.7% (inactive)
16,COc1ccc(-c2ccccc2C2Cc3nnccc3CN2C(=O)Nc2ccccc2)cc1 (configuration not stated),-4.58% (inactive)
17,CCOC(=O)c1ccc(-c2ccc3ncnc(N(C)Cc4sccc4C)c3c2)o1,-9.32% (inactive)
18,CC1(C)OC(=O)C2=C(CC(CCc3ccccc3)OC2c2ccc(Cl)cc2)O1 (configuration not stated),-9.52% (inactive)
19,COc1ccc(CNS(=O)(=O)c2cc(Br)ccc2Br)cc1,-5.62% (inactive)
20,CCn1c(=N)c(C(=O)NCCCOC)cc2c(=O)n3cccc(C)c3nc21,45.8% (active)
21,COc1ccc(S(=O)(=O)Nc2ccc3c(c2)C(=O)N([C@H](C)CO)C[C@H](C)[C@@H](CN(C)C)OCCCC[C@H](C)O3)cc1,-5.26% (inactive)

# Source: PubChem BioAssay AID743397 (Broad Institute, 2014)
